Among all 5,500 compounds or so, about 2,000 (36%) were called active. About 18% were inconclusive and are not listed. No stated cut-off is given here; in the data, active means normalized growth mostly below about 0.91 (no sharp cut-off); inconclusive means no clear call, values can overlap the other calls; inactive means mostly above about 0.92. Some of the results follow.
Assay: chemical genetic growth profiling, strain panel (AID 1159580);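 further: tested at 20 µM; growth read once vehicle control cultures reached saturation at 30 °C; 1 = growth at the plate median or of vehicle wells; lower values mean less growth of the strain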
Conditions: S. cerevisiae deletion strains, growth OD
[1] = locus YAR019C, strain CDC15, active compounds read low
[2] = locus YBL105C, strain PKC1, active compounds read low
[3] = locus YBR135W, strain CKS1, active compounds read low
[4] = locus YBR136W, strain MEC1, active compounds read low
[5] = locus YBR160W, strain CDC28, active compounds read low
[6] = locus YDL017W, strain CDC7, active compounds read low
[7] = locus YDL028C, strain MPS1, active compounds read low
[8] = locus YDL101C, strain DUN1, active compounds read low
[9] = locus YDL108W, strain KIN28, active compounds read low
[10] = locus YDL132W, strain cdc53, active compounds read low
[11] = locus YDL214C, strain PRR2, active compounds read low
[12] = locus YDR052C, strain DBF4, active compounds read low
[13] = locus YDR054C, strain cdc34, active compounds read low
[14] = locus YDR226W, strain ADK1, active compounds read low
[15] = locus YDR477W, strain SNF1, active compounds read low
[16] = locus YER123W, strain YCK3, active compounds read low
[17] = locus YER133W, strain GLC7, active compounds read low
[18] = locus YFL009W, strain cdc4, active compounds read low
[19] = locus YFL029C, strain CAK1, active compounds read low
[20] = locus YFR003C, strain YPI1, active compounds read low
[21] = locus YFR019W, strain FAB1, active compounds read low
[22] = locus YFR028C, strain CDC14, active compounds read low
[23] = locus YGR040W, strain KSS1, active compounds read low
[24] = locus YGR052W, strain FMP48, active compounds read low
[25] = locus YGR092W, strain DBF2, active compounds read low
[26] = locus YHR030C, strain SLT2, active compounds read low
[27] = locus YHR079C, strain IRE1, active compounds read low
[28] = locus YHR082C, strain KSP1, active compounds read low
[29] = locus YHR205W, strain SCH9, active compounds read low
[30] = locus YIL147C, strain SLN1, active compounds read low
[31] = locus YJL095W, strain BCK1, active compounds read low
[32] = locus YJL128C, strain PBS2, active compounds read low
[33] = locus YJL157C, strain FAR1, active compounds read low
[34] = locus YJR016C, strain ILV3, active compounds read low
[35] = locus YJR066W, strain TOR1 (second series), active compounds read low
[36] = locus YJR066W, strain TOR1, active compounds read low
[37] = locus YKL048C, strain ELM1, active compounds read low
[38] = locus YKL067W, strain YNK1, active compounds read low
[39] = locus YKL101W, strain HSL1, active compounds read low
[40] = locus YKL193C, strain SDS22, active compounds read low
[41] = locus YKL203C, strain TOR2, active compounds read low
[42] = locus YLR113W, strain HOG1, active compounds read low
[43] = locus YLR133W, strain CKI1, active compounds read low
[44] = locus YLR403W, strain SFP1, active compounds read low
[45] = locus YML070W, strain DAK1, active compounds read low
[46] = locus YMR001C, strain CDC5, active compounds read low
[47] = locus YMR205C, strain PFK2 (second series), active compounds read low
[48] = locus YMR277W, strain FCP1, active compounds read low
[49] = locus YNL006W, strain LST8, active compounds read low
[50] = locus YNL020C, strain ARK1, active compounds read low
[51] = locus YNL161W, strain CBK1, active compounds read low
[52] = locus YNL183C, strain NPR1, active compounds read low
[53] = locus YNL207W, strain RIO2, active compounds read low
[54] = locus YNL222W, strain SSU72, active compounds read low
[55] = locus YNL307C, strain MCK1 (second series), active compounds read low
[56] = locus YOL078W, strain AVO1, active compounds read low
[57] = locus YOL136C, strain PFK27, active compounds read low
[58] = locus YOR061W, strain CKA2, active compounds read low
[59] = locus YOR119C, strain RIO1, active compounds read low
[60] = locus YOR231W, strain MKK1, active compounds read low
[61] = locus YOR329C, strain SCD5, active compounds read low
[62] = locus YPL031C, strain PHO85, active compounds read low
[63] = locus YPL153C, strain RAD53, active compounds read low
[64] = locus YPL204W, strain HRR25, active compounds read low
[65] = locus YPL209C, strain IPL1, active compounds read low
[66] = locus YPL256C, strain CLN2, active compounds read low
[67] = locus YPR025C, strain CCL1, active compounds read low
[68] = locus YPR106W, strain ISR1, active compounds read low
[69] = locus YPR111W, strain DBF20, active compounds read low
[70] = strain NNK1, active compounds read low
[71] = strain TSCII, active compounds read low

Measured: normalized growth

Nc1nc(Cl)nc2c1ncn2[C@@H]1O[C@H](COP(=O)(O)OP(=O)(O)OP(=O)(O)O)[C@H](O)C1O (stereo not given in full)
inactive: locus YAL013W, strain DEP1, active compounds read low 0.999 | locus YAL040C, strain CLN3, active compounds read low 0.995 | locus YCL061C, strain MRC1 (second series), active compounds read low 1 | locus YDR363W, strain ESC2, active compounds read low 1.01 | locus YER002W, strain NOP16, active compounds read low 0.99 | locus YGR078C, strain PAC10, active compounds read low 1.01 | locus YJR075W, strain HOC1, active compounds read low 1 | locus YMR307W, strain GAS1, active compounds read low 0.997 | locus YNL128W, strain TEP1, active compounds read low 1.01 | locus YNL175C, strain NOP13, active compounds read low 0.995 | locus YNL197C, strain WHI3, active compounds read low 1.02 | locus YNL224C, strain SQS1, active compounds read low 0.987 | locus YOR083W, strain WHI5 (second series), active compounds read low 1.01

CCCc1c(C(=O)NNc2cccc(Cl)c2)cnn1-c1ccccc1
inactive: [1] 0.984 | [2] 0.974 | [3] 0.987 | [4] 0.982 | [5] 0.976 | [6] 0.974 | [7] 0.995 | [8] 0.978 | [9] 0.988 | [10] 0.993 | [11] 0.944 | [12] 0.983 | [13] 0.986 | [14] 0.98 | [15] 0.954 | [16] 0.917 | [17] 0.957 | [18] 0.986 | [19] 0.98 | [20] 0.987 | [21] 0.937 | [22] 0.981 | [23] 0.925 | [24] 1 | [25] 0.957 | [26] 0.963 | [27] 0.963 | [28] 1 | [29] 0.933 | [30] 0.992 | [31] 0.968 | [32] 0.917 | [33] 0.937 | [34] 0.986 | [35] 0.911 | [36] 1.02 | [37] 0.968 | [38] 0.947 | [39] 0.924 | [40] 0.988 | [41] 0.987 | [42] 0.864 | [43] 0.936 | [44] 0.917 | [45] 0.927 | [46] 0.979 | [47] 0.948 | [48] 0.987 | [49] 0.996 | [50] 0.927 | [51] 0.983 | [52] 0.98 | [53] 0.983 | [54] 0.976 | [55] 0.935 | [56] 0.985 | [57] 0.897 | [58] 0.963 | [59] 1.01 | [60] 0.898 | [61] 0.981 | [62] 0.963 | [63] 0.94 | [64] 0.924 | [65] 0.973 | [66] 0.892 | [67] 0.982 | [68] 0.959 | [69] 0.965 | [70] 0.971 | [71] 0.988

CCCc1c(C(=O)NC2Cc3ccccc3C2)cnn1-c1ccccc1
inactive: [1] 0.986 | [2] 0.99 | [3] 0.996 | [4] 0.99 | [5] 0.99 | [6] 0.999 | [7] 0.993 | [8] 0.993 | [9] 0.997 | [10] 0.99 | [11] 0.976 | [12] 0.998 | [13] 0.983 | [14] 0.991 | [15] 0.964 | [16] 0.979 | [17] 0.965 | [18] 0.986 | [19] 0.988 | [20] 0.995 | [21] 0.974 | [22] 0.986 | [23] 0.96 | [24] 1.05 | [25] 1.01 | [26] 0.97 | [27] 1 | [28] 1.04 | [29] 0.991 | [30] 0.994 | [31] 0.991 | [32] 0.979 | [33] 0.969 | [34] 0.98 | [35] 0.93 | [36] 0.986 | [37] 0.982 | [38] 0.991 | [39] 0.972 | [40] 0.988 | [41] 1.01 | [42] 0.951 | [43] 0.968 | [44] 0.956 | [45] 0.97 | [46] 0.987 | [47] 0.987 | [48] 0.989 | [49] 0.995 | [50] 0.984 | [51] 0.991 | [52] 0.998 | [53] 0.987 | [54] 0.992 | [55] 0.998 | [56] 0.985 | [57] 0.96 | [58] 0.977 | [59] 1.01 | [60] 0.934 | [61] 0.992 | [62] 0.98 | [63] 0.956 | [64] 0.963 | [65] 0.994 | [66] 0.921 | [67] 0.998 | [68] 0.98 | [69] 0.981 | [70] 0.986 | [71] 0.997
